Consider 40 molecules from PubChem BioAssay (NCI).

The panel holds about 83,000 compounds, 20% with a hit somewhere; the sample as a whole holds those more often.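 Single-concentration screen, 48 h exposure, 96-well plates. Endpoint: percent growth. Below 10 = active.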 Values without a mark were called inactive. Calls of active or inactive are those of the source.

The test system of the first assay is UACC-62 melanoma. Briefly: NCI-60 one-dose screen, 48 h (100 = growth as untreated, 0 = no growth, -100 = all killed). The note with it: 10 µM unless noted.
With `COc1cccc2c1nc1cccc(OC)c1[n+]2[O-]`, the growth is 39.6%.
Still for that read-out and setting: in the case of `O=C1/C(=N\c2cc(=O)[nH]n2S(=O)(=O)c2ccccc2)Nc2ccccc21` it was 97.6%.
Still for that read-out and setting: to `c1ccc(Nc2ccccn2)cc1` belongs 93.7%.
Still for that read-out and setting: in the case of `COc1ccc(OC)c(Cn2cc3c(c2)-c2oncc2CC3)c1` it was 53%; in that of `O=C1C(=O)c2ccccc2C(O)=C1CCCc1ccc(C2CCCC2)cc1`, 40.7%.
For `CCCOC(=O)c1c(C)n(C)c2scc[n+]12`, the growth was 84%.
The same measure, in the same setting: to `COc1cc(-c2nc3c(c(C)nc4c3nnn4-c3ccccc3)c(=O)o2)cc(OC)c1OC` belongs 102%; to `COC(=O)Nc1nc2ccc(C(=O)c3ccccc3N(C)C3COC3)cc2[nH]1`, 27%.
On to `COc1cc(Cn2ccc3c2-c2oncc2CC3)cc(OC)c1`, for which the growth is 38.3%.
As to `c1ccc(Nc2ncc3c(n2)-c2cccn2CC3)cc1`, the growth is 80.1%.
The same measure, in the same setting: to `N=c1c2c(=O)n3c(nc2nc2sc4ccc(Cl)cc4n12)-c1ccccc1Sc1ccccc1-3` belongs -26% (active).
On the same count and under the same terms, to `NC(=O)CC(NC(=O)COc1ccc(Cl)cc1Cl)C(=O)O` (stereo unspecified) belongs 98.6%.
For the molecule `C=C(C)[C@@H]1CC[C@]2(COC(=O)c3ccccc3C(=O)O)CC[C@]3(C)[C@H](CC[C@@H]4[C@@]5(C)CCCNC(C)(C)[C@@H]5CC[C@]43C)[C@@H]12`, the growth is 75.6%.
The same measure, in the same setting: to `C/C=C(/C)C(=O)OC1C=C(CO)C(=O)C(OC(=O)/C(C)=C\C)C1C(C)C` (stereo unspecified) belongs -84.7% (active); to `CC(=O)OC1CC2C3CCC4C[C@@H](NC(=O)C=C(C)C)CC[C@]4(C)C3CC[C@]2(C)[C@H]1C(C)N(C)C` (stereo partly specified), -52.6% (active).
On the same count and under the same terms, in the case of `CC(=O)/C(=C/c1ccc(-c2ccccc2)cc1)C(=O)c1ccccc1` it was 80.5%.

Another assay relates to LOX IMVI melanoma. The assay is described as above. The settings on record: 10 µM unless noted.
With `Nc1ccc(S(=O)(=O)c2ccc(NO)cc2)cc1`, the growth is 99.5%.
Still for that read-out and setting: in the case of `COc1cc(NC(C)CCCN)c2nccc(C)c2c1OC` (stereo unspecified) it was 58.5%; in that of `CCCC(=O)NNc1[nH]c(-c2cc(OC)c(OC)c(OC)c2)cc1C(=O)OCC`, 105%.
Take `CC(C)OC(=O)c1ccc2n1CCCc1cnc(Nc3ccccc3)nc1-2`: the growth was 78.7%.
Still for that read-out and setting: in the case of `COC(=O)c1ccc2[nH]c(O)c(C(=Nc3ccc(N(C)C(=O)CN4CCN(C)CC4)cc3)c3ccc(OC)cc3)c2c1` it was 16.1%; in that of `CC(=O)c1cc(Nc2cc(C)nc(N)n2)cc(C(C)=O)c1`, 99.8%; in that of `CCOC(=O)C1=C(C(F)(F)F)NC(=S)NC1CN1C(=O)c2ccccc2C1=O` (stereo unspecified), 105%.
Still for that read-out and setting: to `CC(C)OC(=O)[C@H](C)N[P@@](=O)(OC[C@@]1(C)O[C@@H](n2cc(F)c(N)nc2=O)C[C@@H]1O[P@](=O)(N[C@@H](C)C(=O)OC(C)C)Oc1ccccc1)Oc1ccccc1` belongs 80.8%; to `COc1ccc(Cn2cc3c(c2-c2ccccc2)CCc2cnoc2-3)cc1OC`, 43.3%.
Regarding `CC1C(=O)CCCC1=O`, the growth is 106%.
Still for that read-out and setting: in the case of `Brc1ccc(-c2nc3ccccc3s2)cc1` it was 89.5%; in that of `O=C(Nc1cccc(Cn2c(=O)[nH]c3ccc(Oc4ncccn4)cc3c2=O)c1)c1ccc(Cl)cc1`, 66.5%.
Still for that read-out and setting: in the case of `Cc1ccc(S(=O)(=O)Nc2cccc(Cn3c(=O)[nH]c4ccc(Oc5ncccn5)cc4c3=O)c2)cc1` it was 64.5%; in that of `CC1(C)Oc2cc3oc(=O)ccc3cc2C[C@@H]1OCCOS(=O)(=O)c1ccc(C#N)cc1`, 97.6%; in that of `COC1NC(Cl)=C(C#N)C(C#N)(C#N)C1(C)C` (stereo unspecified), 98.7%.
Same read-out and setting: to `COc1ccccc1C(=O)Nc1cccc(-c2cc(=O)c3c(OC)c(OC)c(OC)cc3o2)c1` belongs 35.4%; to `C=C(NC(=O)[C@H](C(C)C)N(C)c1cccc2[nH]ccc12)C(=O)OC`, 94.3%; to `Cc1nc2c(nnn2-c2ccccc2)c2nc(-c3ccccc3)oc(=O)c12`, 98.3%.
As for `CCCCCCCCCC[N+](C)(C)C`, the growth is -78.4% (active).
The same measure, in the same setting: in the case of `CCOC(=O)c1ccc2n1CCCc1cnc(NC(C)=O)nc1-2` it was 99.7%; in that of `O=S(=O)(O)c1ccc2c(c1)Sc1cc(S(=O)(=O)O)ccc1O2`, 99.7%; in that of `COc1cc(/C=C/C(=O)c2ccc(F)cc2)ccc1OCCCCOc1cc2c(cc1OC)C(=O)N1CCCC1C=N2` (stereo unspecified), -84.6% (active).
Same read-out and setting: to `COC(=O)C(C)[C@H]1CC[C@@H]2[C@]1(C)CC=C1[C@]23C=C[C@]2(C[C@@H](OC(C)=O)CC[C@]12C)C(C(=O)OC)C3C(=O)OC` (stereo partly specified) belongs 91.7%.
Still for that read-out and setting: in the case of `COc1ccc2cnc(N)c(C#Cc3cc(C(=O)Nc4ccc(CN5CCN(C)CC5)c(C(F)(F)F)c4)cnc3C)c2c1` it was 12%.
Consider `COc1cccc2c1nc1cccc(OC)c1[n+]2[O-]`, for which the growth is 31.9%.
The same measure, in the same setting: in the case of `O=C1/C(=N\c2cc(=O)[nH]n2S(=O)(=O)c2ccccc2)Nc2ccccc21` it was 92.4%.
On the same count and under the same terms, to `c1ccc(Nc2ccccn2)cc1` belongs 102%; to `COc1ccc(OC)c(Cn2cc3c(c2)-c2oncc2CC3)c1`, 35.4%.
The same measure, in the same setting: to `O=C1C(=O)c2ccccc2C(O)=C1CCCc1ccc(C2CCCC2)cc1` belongs 1.77% (active).
Take `CCCOC(=O)c1c(C)n(C)c2scc[n+]12`: the growth was 82%.
Same read-out and setting: in the case of `COc1cc(-c2nc3c(c(C)nc4c3nnn4-c3ccccc3)c(=O)o2)cc(OC)c1OC` it was 101%.
Consider `COC(=O)Nc1nc2ccc(C(=O)c3ccccc3N(C)C3COC3)cc2[nH]1`, for which the growth was 30.8%.
On the same count and under the same terms, in the case of `COc1cc(Cn2ccc3c2-c2oncc2CC3)cc(OC)c1` it was 40.1%; in that of `c1ccc(Nc2ncc3c(n2)-c2cccn2CC3)cc1`, 92.4%.
On to `N=c1c2c(=O)n3c(nc2nc2sc4ccc(Cl)cc4n12)-c1ccccc1Sc1ccccc1-3`, for which the growth was 24.2%.
Still for that read-out and setting: in the case of `NC(=O)CC(NC(=O)COc1ccc(Cl)cc1Cl)C(=O)O` (stereo unspecified) it was 97.1%.
On to `C=C(C)[C@@H]1CC[C@]2(COC(=O)c3ccccc3C(=O)O)CC[C@]3(C)[C@H](CC[C@@H]4[C@@]5(C)CCCNC(C)(C)[C@@H]5CC[C@]43C)[C@@H]12`, for which the growth is 48.3%.
Still for that read-out and setting: in the case of `C/C=C(/C)C(=O)OC1C=C(CO)C(=O)C(OC(=O)/C(C)=C\C)C1C(C)C` (stereo unspecified) it was -92.5% (active).
Same read-out and setting: to `CC(=O)OC1CC2C3CCC4C[C@@H](NC(=O)C=C(C)C)CC[C@]4(C)C3CC[C@]2(C)[C@H]1C(C)N(C)C` (stereo partly specified) belongs -15% (active).
For `CC(=O)/C(=C/c1ccc(-c2ccccc2)cc1)C(=O)c1ccccc1`, the growth is 19.5%.
